Consider 12 compounds from PubChem BioAssay (NCI).

Test in all cases: NCI-60 one-dose screen, 48 h (100 = growth as untreated, 0 = no growth, -100 = all killed)
One test has as its system HCT-15 colon. The following applies: 10 µM.
For another test, the system named is HT29 colon. The following applies: 10 µM.
For the next test, the system named is SNB-75 CNS. To be noted: 10 µM.
In a further test the test system is SNB-19 CNS. The following applies: 10 µM.
Another test relates to U251 CNS. The following applies: 10 µM.
For the next test, the system named is PC-3 prostate. The following applies: 10 µM.
For the next test, the system named is SK-MEL-5 melanoma. To be noted: 10 µM.
Another test concerns UACC-62 melanoma. The following applies: 10 µM unless noted.
The next test concerns LOX IMVI melanoma. The following applies: 10 µM.
For a further test, the system named is SK-MEL-28 melanoma. To be noted: 10 µM.

The panel holds about 83,000 compounds, 20% with a hit somewhere; the sample as a whole holds those more often.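 Cell lines were cultured in 96-well plates, exposed to a single compound concentration, and assessed for percent growth 48 hours later.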 Unmarked numbers belong to inactive results. The source made the active and inactive calls. Rule for the calls: active = growth percent below 10; inactive = the rest.

Regarding `CC1(C)N=C(N)N=C(N)N1c1cccc(Br)c1`, the growth with HCT-15 colon was 32.4%; in the test with HT29 colon, 28.4%; in the test with SNB-75 CNS, 58.6%; in the test on SNB-19 CNS it was 44.9%; with U251 CNS, 32.9%; in the test on PC-3 prostate, 38.5%. Besides, the growth is 26.7% in the test with SK-MEL-5 melanoma, 30.2% in the test on UACC-62 melanoma, 20.2% in the test on LOX IMVI melanoma and 72.5% in the test on SK-MEL-28 melanoma.

For `C=CCNC(=O)c1ccc(OC)cc1`, the growth was 108% in the test on HCT-15 colon; 129% in the test with HT29 colon; 117% in the test with SNB-75 CNS; 92.1% in the test with SNB-19 CNS; 101% with U251 CNS; 104% in the test on PC-3 prostate. The growth in the test on SK-MEL-5 melanoma was 103%; with UACC-62 melanoma it was 99.1%; with LOX IMVI melanoma, 111%; with SK-MEL-28 melanoma, 144%.

Consider `O=C(O)c1cccc([N+](=O)[O-])c1`, for which the growth with HCT-15 colon is 108%; in the test on HT29 colon, 111%; in the test with SNB-75 CNS it was 94.3%; in the test with SNB-19 CNS, 106%; in the test with U251 CNS, 95.7%; with PC-3 prostate, 93.1%. Besides, the growth in the test with SK-MEL-5 melanoma is 107%; with UACC-62 melanoma, 101%; in the test on LOX IMVI melanoma it was 99.2%; with SK-MEL-28 melanoma it was 112%.

Turning to `COc1cc(C(N)=O)cc(OC)c1OC`, the growth was 101% in the test on HCT-15 colon; 102% in the test on HT29 colon; 86.6% with SNB-75 CNS; 99.2% with SNB-19 CNS; 96.5% with U251 CNS; 106% with PC-3 prostate. Further, the growth was 106% in the test with SK-MEL-5 melanoma, 94.2% with UACC-62 melanoma, 104% in the test with LOX IMVI melanoma and 116% in the test with SK-MEL-28 melanoma.

Take `Cc1cc(N2CCC(N3CCCC3)CC2)nc(/N=C(\N)Nc2ccc(Cl)c(Cl)c2)n1`: the growth in the test on HCT-15 colon is -12.7% (active); in the test on HT29 colon it was -44.6% (active); in the test with SNB-75 CNS, -60.3% (active); in the test on SNB-19 CNS, 90.7%; in the test on U251 CNS it was -71.8% (active); with PC-3 prostate, 82.6%. The growth with SK-MEL-5 melanoma was -94% (active); in the test on UACC-62 melanoma, -82.9% (active); with LOX IMVI melanoma, -90.8% (active); in the test with SK-MEL-28 melanoma it was -75% (active).

Regarding `OCC1OC(OC2C(O)C(CO)OC2(CO)OC2OC(CO)C(O)C(O)C2O)C(O)C(O)C1O` (stereo not given), the growth in the test on HCT-15 colon is 107%; with HT29 colon, 102%; with SNB-75 CNS, 86.1%; in the test with SNB-19 CNS, 102%; with U251 CNS it was 109%; in the test with PC-3 prostate it was 98.5%. Also, the growth in the test with SK-MEL-5 melanoma is 109%; with UACC-62 melanoma, 107%; in the test with LOX IMVI melanoma, 93.1%; in the test on SK-MEL-28 melanoma, 106%.

In the case of `CC(=O)OC(C(=O)O)c1ccccc1` (stereo not given), the growth with HCT-15 colon was 111%; in the test on HT29 colon, 104%; in the test on SNB-75 CNS it was 116%; in the test on SNB-19 CNS it was 115%; in the test with U251 CNS, 109%; in the test with PC-3 prostate it was 91%. Besides, the growth in the test with SK-MEL-5 melanoma was 105%; with UACC-62 melanoma it was 112%; in the test with LOX IMVI melanoma, 105%; in the test with SK-MEL-28 melanoma, 119%.

As for `CCc1nn(Cc2ccccc2)c2nc(C)c(CCc3ccccc3)c(Cl)c12`, the growth was 98.5% in the test on HCT-15 colon; 88.6% with HT29 colon; 93.2% with SNB-75 CNS; 80.2% in the test on SNB-19 CNS; 96.9% in the test with U251 CNS; 76% in the test with PC-3 prostate. Besides, the growth was 82.7% in the test with SK-MEL-5 melanoma, 84.5% in the test with UACC-62 melanoma, 92.6% with LOX IMVI melanoma and 107% in the test with SK-MEL-28 melanoma.

As for `O=[N+]([O-])c1ccc(N=Nc2ccccc2)cc1`, the growth was 100% with HCT-15 colon; 92.2% in the test with HT29 colon; 88.5% in the test on SNB-75 CNS; 96.7% in the test on SNB-19 CNS; 90.5% in the test on U251 CNS; 83.5% with PC-3 prostate. For the same compound, the growth was 99% in the test on SK-MEL-5 melanoma, 91.4% with UACC-62 melanoma, 92% with LOX IMVI melanoma and 99.3% with SK-MEL-28 melanoma.

For `CCCC[P+](c1ccccc1)(c1ccccc1)c1ccccc1`, the growth with HCT-15 colon was 99.5%; in the test with HT29 colon, 40.9%; in the test with SNB-75 CNS, 53.5%; in the test on SNB-19 CNS, 55.3%; in the test on U251 CNS, 30.1%; in the test with PC-3 prostate, 26.8%. Moreover, the growth in the test on SK-MEL-5 melanoma is 16.1%; in the test on UACC-62 melanoma, 44.3%; in the test on LOX IMVI melanoma it was 41%; in the test on SK-MEL-28 melanoma it was 69.1%.

With `CCCCCCCCCCCCCCCCC1CC(=O)OC1=O` (stereo not given), the growth was 107% in the test on HCT-15 colon; 109% in the test with HT29 colon; 101% in the test on SNB-75 CNS; 105% with SNB-19 CNS; 96.4% in the test on U251 CNS; 98.9% in the test with PC-3 prostate. Moreover, the growth in the test on SK-MEL-5 melanoma was 103%; with UACC-62 melanoma it was 102%; with LOX IMVI melanoma it was 103%; in the test on SK-MEL-28 melanoma it was 105%.

Consider `O=c1[nH]cc(Cl)cc1O`, for which the growth with HCT-15 colon is 64.4%; in the test with HT29 colon it was 97.3%; in the test on SNB-75 CNS, 93.1%; in the test with SNB-19 CNS, 105%; in the test on U251 CNS it was 88.6%; with PC-3 prostate, 82.2%. The growth in the test with SK-MEL-5 melanoma was 86.6%; with UACC-62 melanoma, 40.5%; in the test on LOX IMVI melanoma, 65.5%; in the test on SK-MEL-28 melanoma, 105%.
